Inconclusive results are not listed. Activity calls are given as the source filed them. How the source made its calls: active means hit-call score of the fitted dose curve at least 0.9, where 1 is the maximum; inconclusive means response in the unintended direction; inactive means score below 0.9.
These molecules were tested against rat Gamma-Aminobutyric Acid Type A Receptor BDZ, alpha 6 site (GABARa6), Gabra6 (gene 29708) (UniProt P30191) (assay: NVS_LGIC_rGABARa6: NovaScreen (NVS) Ligand-Gated Ion Channel Assay for rat Gamma-Aminobutyric Acid Type A Receptor BDZ, alpha 6 site (GABARa6) (AID 2283339)).
Sequence of rat Gamma-Aminobutyric Acid Type A Receptor BDZ, alpha 6 site (GABARa6), Gabra6 (gene 29708) (P30191 whole entry, looked up): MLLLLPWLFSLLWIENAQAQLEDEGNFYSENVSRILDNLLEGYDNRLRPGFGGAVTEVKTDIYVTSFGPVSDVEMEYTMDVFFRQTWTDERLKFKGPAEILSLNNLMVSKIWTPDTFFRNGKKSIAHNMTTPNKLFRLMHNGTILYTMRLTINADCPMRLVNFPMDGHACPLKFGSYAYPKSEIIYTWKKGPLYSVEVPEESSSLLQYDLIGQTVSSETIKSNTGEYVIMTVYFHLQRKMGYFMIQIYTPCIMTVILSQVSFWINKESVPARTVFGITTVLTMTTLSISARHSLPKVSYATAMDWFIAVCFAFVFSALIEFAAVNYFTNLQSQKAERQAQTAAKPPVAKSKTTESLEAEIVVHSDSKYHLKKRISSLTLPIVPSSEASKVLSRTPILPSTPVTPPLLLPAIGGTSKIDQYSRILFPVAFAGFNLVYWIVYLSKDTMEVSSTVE
Procedure: NVS_LGIC_rGABARa6 is a biochemical, single-readout assay that uses extracted gene-proteins from Rat cerebellar membranes in a tissue-based cell-free assay. Measurements were taken 1 hour after chemical dosing in a 48-well plate.NVS_LGIC_rGABARa6 is one of one assay component(s) measured or calculated from the NVS_LGIC_rGABARa6 assay. It is designed to make measurements of radioligand binding, a form of binding reporter, as detected with scintillation counting signals by Filter-based radiodetection technology.Data from the assay component NVS_LGIC_rGABARa6 was analyzed into 1 assay endpoint. This assay endpoint, NVS_LGIC_rGABARa6, was analyzed in the positive analysis fitting direction relative to DMSO as the negative control and baseline of activity. Using a type of binding reporter, loss-of-signal activity can be used to understand changes in the binding as they relate to the gene Gabra6. Furthermore, this assay endpoint can be referred to as a primary readout, because the performed assay has only produced 1 assay endpoint. To generalize the intended target to other relatable targets, this assay endpoint is annotated to the ion channel intended target family, where the subfamily is ligand-gated ion channel.
Binding assays used specific radioligands (tritiated, iodinated) with non-radioactive competitive displacement ligands in agonist or antagonist protocols (as indicated) and various reference compounds and inhibitors to titrate specific binding to receptors and transporters. Most enzyme assays (CYPs, kinases, phosphatases, proteases, HDACs) used recombinant protein and specific substrates (fluorescence mostly, some colorimetric and radioactive) and inhibitors, followed by a biochemical separation of substrate and product. All assays for the biochemical HTS were initially run in duplicate at a single concentration (10 uM for CYP450 assays and 25 uM for all others). Assay-chemical combinations meeting a pre-defined threshold (e.g., 30% inhibition and other criteria defined below) were then run in singleton concentration-response format with maximum concentration of 20 uM for CYPs and 50 uM for all others. Each assay was run with positive and negative controls, and concurrent controls on every plate. The follow-up (secondary) screen tested active chemical-pairs in concentration series, as well as a few additional assays not tested in the primary screen, some selected negative inactives, and several cases re-run in the concentration series for confirmatory purposes.

Row | SMILES | outcome | AC50
1 | CCCCCCCCCC(=O)O | inactive | –
2 | C=COCCCl | inactive | –
3 | Cc1c(-c2cccnc2)c2ccccc2n1CCCCC(=O)O | inactive | –
4 | CCOc1ccc2[nH]cc(C(=O)NCc3ccccc3)c(=O)c2n1 | – | 215 nM (active)
5 | CC[C@H](C)[C@@H](C(=O)O)n1sc2ccccc2c1=O | inactive | –
6 | NC(=O)N1c2ccccc2C=Cc2ccccc21 | inactive | –
7 | CCn1nc(C)c2c1C(=O)NCC(c1ccc(O)cc1)=N2 | inactive | –
8 | CS(=O)(=O)c1ccc(C2=C(c3ccccc3)C(=O)OC2)cc1 | inactive | –
9 | Cc1ccc(C(C)C)c(O)c1 | inactive | –
10 | O=C(OCCOCCOC(=O)c1ccccc1)c1ccccc1 | inactive | –
11 | COC(=O)c1ccccc1S(=O)(=O)NC(=O)Nc1nc(OC(F)F)cc(OC(F)F)n1 | inactive | –
12 | CCCC(CCC)C(=O)O | inactive | –
13 | O=c1n(CC2CO2)c(=O)n(CC2CO2)c(=O)n1CC1CO1 (stereo not given) | inactive | –
14 | C[Si]1(C)O[Si](C)(C)O[Si](C)(C)O[Si](C)(C)O1 | inactive | –
15 | CC(C)(C)CC(C)(C)c1ccc(O)c(-n2nc3ccccc3n2)c1 | inactive | –
16 | CCC(C)N(C)C(=O)c1cc2ccccc2c(-c2ccccc2Cl)n1 (stereo not given) | inactive | –
17 | C[C@]12CC[C@H](O)C[C@H]1CC[C@@H]1[C@@H]2C[C@@H](O)[C@]2(C)[C@@H](C3=CC(=O)OC3)CC[C@]12O | inactive | –
18 | COc1ccc(OC)c(N=Nc2c(O)ccc3ccccc23)c1 | inactive | –
19 | Cc1cccc(C)c1[N+](=O)[O-] | inactive | –
20 | CC=Cc1ccc(OCC)c(O)c1 | inactive | –
